From PubChem BioAssay AID2069 (Sanford-Burnham Center for Chemical Genomics, 2009)
Among all 1,200 compounds or so, about 210 (18%) were called active. Many of the other results were omitted from the sample, so actives are more common in it than they were. Values without a mark were called inactive. Cut-off read from the data, not from the text of the source: active = inhibition above about 30%; inactive = the rest.

Experiment: fluorescence readout artefact check – biochemical, HTRF, uHTS, artefact control for SUMOylation inhibitor project, confirmation (AID 2069)
Settings: HTRF interference counterscreen, at 35 µM, stronger effect = higher value

SMILES	inhibition
COCCCn1c(N)c(C(=O)OCCOC)c2nc3ccccc3nc21	29.9%
CC(C)[C@H]1C(=O)N2CCC[C@H]2[C@]2(O)O[C@](NC(=O)[C@@H]3C=C4c5cccc6[nH]cc(c56)C[C@H]4N(C)C3)(C(C)C)C(=O)N12	12.3%
Cn1c(O)c(/C=C2\N=c3ccccc3=C2CCNC(=S)NC2CC2)c(=O)n(C)c1=O	13.3%
CCOCCCn1c(N)c(C(=O)Nc2sc3c(c2C(=O)OC)CCCC3)c2nc3ccccc3nc21	-2.4%
Nc1c(C(=O)NC2CCCC2)c2nc3ccccc3nc2n1CC1CCCO1 (stereo unspecified)	27.9%
COCCCn1c(N)c(C(=O)NCCC(C)C)c2nc3ccccc3nc21	24.1%
O=C(O)c1cccc2c1NC(c1cccc([N+](=O)[O-])c1)C1CC(Sc3ccccc3[N+](=O)[O-])C(Cl)C21 (stereo unspecified)	26.1%
O=C1NC(=O)N(Cc2ccco2)C(=O)/C1=C/c1ccc(-c2cccc([N+](=O)[O-])c2)o1	14.7%
CCC(C)NC(=O)c1c(N)n(CCCOC)c2nc3ccccc3nc12 (stereo unspecified)	36.5% (active)
COCCNC(=O)c1c(N)n(CCC(C)C)c2nc3ccccc3nc12	34.7% (active)
O=C(O)CC1OCC=C2CN3CCC45C6=CC(=O)C(=O)C([N+](=O)[O-])=C6NC4C1C2CC35 (stereo unspecified)	60.8% (active)
CCCNC(=O)c1c(N)n(CC2CCCO2)c2nc3ccccc3nc12 (stereo unspecified)	42% (active)
CCC(C)NC(=O)c1c(N)n(Cc2ccc3c(c2)OCO3)c2nc3ccccc3nc12 (stereo unspecified)	24.4%
CCCCNC(=O)c1c(N)n(CCCOC)c2nc3ccccc3nc12	30.9% (active)
O=C1NC(=O)N(Cc2ccco2)C(=O)/C1=C\c1cccn1CCOc1ccc(Cl)cc1	-5.15%
CCCCn1c(N)c(C(=O)NCc2cccs2)c2nc3ccccc3nc21	9.9%
CN1CCC2(CC1)C(C#N)=C(N)NC(S)=C2C#N	76.5% (active)
O=C(O)CCn1cc(C=C2C(=O)NC(=O)NC2=O)c(-c2ccc(Br)cc2)n1	-3.4%
COc1ccc(Cc2nccc3cc(OC)c(OC)cc23)cc1OC	-2.9%
CC(C)OCCCNC(=O)c1c(N)n(CC2CCCO2)c2nc3ccccc3nc12 (stereo unspecified)	51.1% (active)
CN1C[C@H](CO)C=C2c3cccc4[nH]cc(c34)C[C@H]21	36.9% (active)

SMILES	inhibition
COCCCn1c(N)c(C(=O)NCc2ccco2)c2nc3ccccc3nc21	34.1% (active)
COc1ccc(Cn2c(N)c(C(=O)NCc3ccco3)c3nc4ccccc4nc32)cc1	11.2%
Cc1ccsc1C(=O)C1CCCN(Cc2ccc(-n3cccn3)cc2)C1 (stereo unspecified)	30.6% (active)
Cc1cc(/C=C2\C(=O)NC(=O)N(Cc3ccccc3)C2=O)c(C)n1-c1ccc(Cl)c(C(=O)O)c1	34.7% (active)
CCCNC(=O)c1c(N)n(Cc2ccc3c(c2)OCO3)c2nc3ccccc3nc12	9.15%
CCCCn1c(N)c(C(=O)OCC2CCCO2)c2nc3ccccc3nc21 (stereo unspecified)	28.1%
COCCNC(=O)c1c(NC(=O)c2ccco2)n(Cc2ccccc2)c2nc3ccccc3nc12	17.8%
COc1cc(C(c2c(C)[nH]n(-c3ccccc3)c2=O)c2c(C)[nH]n(-c3ccccc3)c2=O)cc(OC)c1OC	3.8%
CCCCn1c(NS(=O)(=O)c2ccc(C)cc2)c(C(=O)OCC)c2nc3ccccc3nc21	58% (active)
O=C1NC(=S)NC(=O)C1=Cc1cccn1-c1ccc(O)cc1	21.8%
CC(C)CCn1c(N)c(C(=O)NCc2cccs2)c2nc3ccccc3nc21	15.4%
CN1CCc2nc3sc(C#N)c(N)c3c(-c3cccs3)c2C1	14.3%
CCCCn1c(NC(=O)c2ccco2)c(C(=O)OCC)c2nc3ccccc3nc21	22.1%
CC(C)CCNC(=O)c1c(N)n(Cc2ccc3c(c2)OCO3)c2nc3ccccc3nc12	19.7%
CCOC(=O)c1c(NC(=O)c2c(N)n(CCCOC)c3nc4ccccc4nc23)sc2c1CCCC2	-0.35%
N#C/C(=C(/O)c1ccc(S(=O)(=O)N(CCCl)CCCl)cc1)c1nc2ccccc2[nH]1	28.4%
Cc1c(CC(=O)N2C[C@H]3C[C@@H](C2)c2cccc(=O)n2C3)c(=O)oc2c(C)c(O)ccc12	50.5% (active)
Cc1ccccc1-n1c(O)c(/C=N/NC(=O)c2ccccc2O)c(=O)[nH]c1=S	3.4%
O=c1[nH]c(O)c(/C=C2/C=CC(c3cc(Cl)ccc3Cl)=N2)c(=O)[nH]1	18.3%
COc1cc(Cn2c(N)c(C(=O)NCc3ccco3)c3nc4ccccc4nc32)cc(OC)c1OC	11.6%
O=C(O)c1ccc2c(c1)C1C(Cl)C(Sc3ccccc3[N+](=O)[O-])CC1C(c1cccc([N+](=O)[O-])c1)N2 (stereo unspecified)	-6.5%

SMILES	inhibition
CC(=O)c1ccc2c(c1)C1C(Cl)C(Sc3ccccc3[N+](=O)[O-])CC1C(C(=O)O)N2 (stereo unspecified)	5.25%
CCCCCn1c(N)c(C(=O)NCc2cccs2)c2nc3ccccc3nc21	12.7%
COCCCn1c(N)c(C(=O)Nc2ccccc2)c2nc3ccccc3nc21	7.4%
CC(=O)c1ccc2c(c1)C1C(Cl)C(Sc3ccccc3[N+](=O)[O-])CC1C(c1ccccc1[N+](=O)[O-])N2 (stereo unspecified)	-3.55%
CC(C)CNC(=O)c1c(N)n(Cc2ccc3c(c2)OCO3)c2nc3ccccc3nc12	15.9%
CN1CCN(c2ccc(S(C)(=O)=O)cc2[N+](=O)[O-])CC1	-0.45%
Nc1c(C(=O)NCCCc2ccccc2)c2nc3ccccc3nc2n1Cc1cccs1	8%
Cc1[nH]n(-c2ccccc2)c(=O)c1C(c1ccc([N+](=O)[O-])cc1)c1c(C)[nH]n(-c2ccccc2)c1=O	-5.95%
CN1CCN(c2ccc3nccnc3c2)CC1	40.9% (active)
O=C(c1cccn2c(=O)c3ccc(Cl)cc3nc12)N1CCC2(CC1)OCCO2	48.9% (active)
CCN(CC)c1ccc([N+](=O)[O-])c2cccnc12	-11.9%
CC(C)CCNC(=O)c1c(N)n(CC2CCCO2)c2nc3ccccc3nc12 (stereo unspecified)	30.4% (active)
c1ccc2c(NC3=NCCS3)cccc2c1	-3.5%
O=C(N/N=C/c1c(O)n(Cc2ccco2)c(=O)[nH]c1=O)c1ccccc1O	22.9%
CCCCn1c(NS(=O)(=O)c2ccccc2)c(C(=O)OCC)c2nc3ccccc3nc21	70.9% (active)
O=c1[nH]c(O)c(/C=C2\C=Nc3ccc(OCc4ccccc4)cc32)c(=O)[nH]1	8.25%
CCCCn1c(N)c(C(=O)OCCOC)c2nc3ccccc3nc21	28.8%
COc1ccc(OC)c(N2C(=O)NC(=O)/C(=C/c3ccc([N+](=O)[O-])s3)C2=O)c1	-8.75%
CCC(C)NC(=O)c1c(N)n(CC2CCCO2)c2nc3ccccc3nc12 (stereo unspecified)	32.5% (active)
